# Assay results reported in PubChem BioAssay AID2576 (National Center for Advancing Translational Sciences (NCATS), 2010).
# Inconclusive results are not listed. Unmarked numbers belong to inactive results. The source made the active and inactive calls. Calls follow the shape of the dose curve; as a rule, active = well fitted activation curve with a large enough effect; inconclusive = small, poorly fitted or top-dose-only effect, or effect the other way; inactive = flat fitted curve, though single readings scatter.
# Target: Pyruvate kinase PKM (Homo sapiens) (UniProt P14618)
# Sequence (P14618 whole entry, looked up, canonical isoform): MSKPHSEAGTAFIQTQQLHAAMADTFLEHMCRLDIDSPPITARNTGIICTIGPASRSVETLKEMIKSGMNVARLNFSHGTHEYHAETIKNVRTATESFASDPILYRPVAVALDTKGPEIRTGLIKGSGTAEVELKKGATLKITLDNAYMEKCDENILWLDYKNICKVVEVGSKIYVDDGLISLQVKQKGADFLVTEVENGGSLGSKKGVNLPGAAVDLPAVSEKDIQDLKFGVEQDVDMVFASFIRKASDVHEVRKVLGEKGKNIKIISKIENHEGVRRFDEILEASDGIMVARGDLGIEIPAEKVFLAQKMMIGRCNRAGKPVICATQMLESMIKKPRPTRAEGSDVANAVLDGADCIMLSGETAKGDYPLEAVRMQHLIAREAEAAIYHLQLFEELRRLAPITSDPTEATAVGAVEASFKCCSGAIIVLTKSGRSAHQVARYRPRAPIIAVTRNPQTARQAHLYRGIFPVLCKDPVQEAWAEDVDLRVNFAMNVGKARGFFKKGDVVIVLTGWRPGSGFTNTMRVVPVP
# Experiment: Secondary LDH Assay for Activators of Human Pyruvate Kinase M2 isoform: for Probe SAR
# Conditions: purified hPK-M2, LDH-coupled NADH fluorescence kinetic; series mostly up to 58.4 µM; activation: at the top concentration
# Text: NIH Chemical Genomics Center [NCGC] Matthew G. Vander Heiden, M.D., Ph.D. [Harvard Medical School, 77 Avenue Louis Pasteur, Boston, MA 02115] NCGC Assay Overview: Human pyruvate kinase muscle 2 (hPK-M2)enzyme was supplied as a highly purified (>95% pure) preparation from Harvard Medical School and a secondary assay was used to evaluate compounds. This assay couples the formation of pyruvate from hPK-M2 using lactate dehydrogenase (LDH) and NADH. The depletion of NADH is followed in a fluorescent-based kinetic assay that follows the formation of pyruvate to lactate, as catalyzed LDH (described by Hannaert et al., 2002)1 Pyruvate kinase substrates, PEP and ADP, were present in the assay at 0.1 mM and 4 mM respectively. In this kinetic assay initial rates were determined by following the fluorescence of NADH depletion.
# NCGC Assay Protocol Summary: Three uL of substrate mix (final concentration, 50 mM Tris-Cl pH 8.0, 200 mM KCl, 15 mM MgCl2, 0.1 mM PEP, 4.0 mM ADP, and 0.2 mM NADH) was dispensed into black-solid 1536 well plates. 23 nL of compounds were delivered by a pin tool and 1 uL of enzyme mix (final concentrations, 10 nM hPK-M2 and 1 uM of LDH) was added. Plates were immediately placed in ViewLux (Perkin Elmer) and NADH fluorescence was determined at 30 second exposure intervals for between 3 and 6 minutes. Data were normalized to the uninhibited and EC100 activation using known activators such as fructose-bis-phosphate.
Structure (SMILES),activation,Potency
COc1ccccc1N1C(=O)c2ccccc2C1=O,7.13%,
O=C1CCc2cc(S(=O)(=O)Nc3ccc(F)cc3)ccc2N1,27%,
O=S1(=O)N=C(Oc2ccccc2Cl)c2ccccc21,4.09%,
CC(=O)N1CCCc2cc(S(=O)(=O)Nc3ccc(C)c(C)c3)ccc21,12.3%,
O=C1NS(=O)(=O)c2ccccc21,-4.58%,
Cc1cc2c(s1)c1cnn(Cc3cc(F)c(F)cc3F)c(=O)c1n2C,,398 nM (active)
COc1ccccc1NS(=O)(=O)c1ccc2c(c1)CCC(=O)N2,20.2%,
Cc1ccc(NS(=O)(=O)c2cc3c(cc2N(C)C)CCC(=O)N3)cc1C,,1460 nM (active)
Cc1nc(-c2ccc(S(=O)(=O)Nc3ccc(C)c(C)c3)s2)cs1,20.2%,
O=C1CCc2cc(S(=O)(=O)Nc3ccncc3)ccc2N1,14.4%,
CSc1cc2c(s1)c1cnn(Cc3cccc(N)c3)c(=O)c1n2C,,58 nM (active)
Cc1ccccc1OC1=NS(=O)(=O)c2ccccc21,1.19%,
O=C1c2ccccc2C(=O)N1c1ccc(O)cc1,4.24%,
Fc1ccccc1-c1ccc(-c2nc3ccc(Cl)cn3c2Nc2ccc(Cl)cc2)o1,5.95%,
O=C1c2ccccc2C(=O)N1Cc1ccccc1,3.92%,
Cc1ccc(NS(=O)(=O)c2ccc(F)cc2)cc1C,14.6%,
Cc1cc(N2C(=O)c3ccccc3C2=O)no1,-1.03%,
O=C1CCc2cc(S(=O)(=O)Nc3ccccc3-c3ccccc3)ccc2N1,5.58%,
O=C1c2ccccc2C(=O)N1c1ccc2ncccc2c1,-4.15%,
O=S1(=O)N=C(Oc2ccccc2)c2ccccc21,2.56% [at 82.8 µM],

Structure (SMILES),activation,Potency
Cc1ccc(NS(=O)(=O)c2cc3c(cc2Cl)NC(=O)CO3)cc1C,,819 nM (active)
Nc1cc(S(=O)(=O)N2CCN(S(=O)(=O)c3ccc4c(c3)OCCO4)CC2)ccn1,20.4%,
CCCCN1C(=O)c2ccccc2C1=O,2.71%,
O=C1c2ccccc2C(=O)N1c1cccc2ncccc12,3.02%,
Cc1ccc(NS(=O)(=O)c2cccc(Cl)c2)cc1C,27.6%,
Cc1ccc(NS(=O)(=O)c2ccc(-c3ccccc3)cc2)cc1C,10.9%,
Cc1ccc(NS(=O)(=O)c2ccc3c(c2)N(C)C(=O)CO3)cc1C,,1460 nM (active)
Cc1ccc(N2C(=O)c3ccccc3C2=O)c(C)c1,1.44%,
O=C1c2ccccc2C(=O)N1c1cccc(Cl)c1,-2.64%,
Cc1ccc(N[S+](=O)([O-])c2cc3c(cc2CCc2ccccc2)NC(=O)CO3)cc1C,12.6%,
O=C1c2ccccc2C(=O)N1c1ncccc1O,2.37%,
Cn1c2cc(S(C)=O)sc2c2cnn(Cc3cccc(O)c3)c(=O)c21 (stereo not given),,1030 nM (active)
Cc1ccc(NS(=O)(=O)c2cc3c(cc2-c2ccsc2)NC(=O)CO3)cc1C,16.6%,
O=C1CCc2cc(S(=O)(=O)Nc3cccc(-c4ccccc4)c3)ccc2N1,15.2%,
Cc1ccc(OC2=NS(=O)(=O)c3ccccc32)cc1,-2.38%,
O=C1c2ccccc2C(=O)N1c1cccc(O)c1,-6.18%,
O=C1c2ccccc2C(=O)N1c1ccccc1O,-4.29%,
CNc1cccc(S(=O)(=O)N2CCN(S(=O)(=O)c3ccc4c(c3)OCCO4)CC2)c1,11%,
Cc1ccc(C)c(OC2=NS(=O)(=O)c3ccccc32)c1,-5.9%,
CC(=O)Nc1ccc(S(=O)(=O)Nc2ccc(C)c(C)c2)cc1,5.65%,
